# Legend:
# [1] = system: Schistosoma mansoni schistosomula (LE); test: XTT viability relative to DMSO control; higher = more viable (less active); conditions: 72 h; 10 µM
# Protocol: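 XTT/PMS was then added for a further 24 h (72 h total) and A450 was read. % viability = (sample - heat-killed control)/(DMSO control - heat-killed control) x 100, from duplicate wells in two independent experiments.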
# [2] = system: Schistosoma mansoni schistosomula (NMRI); test: phenotypic severity score (0-4); higher = more antischistosomal effect, active = 2 or more; conditions: 10 µM
# [3] = system: Schistosoma mansoni schistosomula (Liberian); test: drug effect (1 - score/DMSO control score) (fraction); higher = more antischistosomal effect, active = 0.5 or more; extreme values may be limits of the assay; conditions: 10 µM
# Method in brief: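 A plate was valid only if its 0.1% DMSO wells averaged a score of at least 2. Those wells ran beside duplicate wells in which 50 Liberian-strain Schistosoma mansoni schistosomula each, transformed mechanically from cercariae and pre-incubated at least 12 h, met 10 µM compound in Medium 199 with 5% FCS at 37 °C, 5% CO2. Scoring was visual at 10× at 24, 48 and 72 h, from 3 (normal) to 0 (dead) in quarter-point steps. Drug effect was derived from the mean test-well score against the mean DMSO-well score, with negatives set to zero.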
# 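For phenotypic severity score (0-4) in this document: visual microscopic scoring of shape, motility and density changes versus 0.5% DMSO solvent controls, one point per descriptor, degeneracy or death scored 4, mean of duplicate wells.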
Compound,XTT viability [1] [%],phenotypic severity score ([2]; 24 h),phenotypic severity score ([2]; 48 h),phenotypic severity score ([2]; 72 h),drug effect ([3]; 24 h),drug effect ([3]; 48 h),drug effect ([3]; 72 h)
CCCCc1ccc(C(=O)Nc2nccc3ccccc23)nc1,94.2,1 (inactive),0 (inactive),1 (inactive),0.1 (inactive),0.167 (inactive),0.188 (inactive)
CC(C)(C)OC(=O)N1CCC(Cn2nc(-c3cnc4ccccc4c3)c3c(N)ncnc32)CC1,125,1 (inactive),4 (active),4 (active),0.405 (inactive),0.444 (inactive),0.688 (active)
COc1cc(NC(C)CCCN)c2ncccc2c1 (stereo not given),,0 (inactive),0 (inactive),0 (inactive),< 0 (inactive),0.135 (inactive),0.333 (inactive)
O=C(Cn1ccnc1[N+](=O)[O-])NCc1ccccc1,,0 (inactive),0 (inactive),0 (inactive),0.15 (inactive),0.243 (inactive),0.222 (inactive)
FC(F)(F)c1cccc(-c2nc3c(NCc4ccncc4)nccc3[nH]2)c1,90.7,0 (inactive),0 (inactive),0 (inactive),0.15 (inactive),0.0811 (inactive),0.152 (inactive)
Cc1cc(C)n2nc(C(=O)Nc3cc(C(F)(F)F)ccc3N3CCOCC3)nc2n1,73.3,0 (inactive),0 (inactive),0 (inactive),0.05 (inactive),0.135 (inactive),0.222 (inactive)
O=C(C1CCN(c2cc(-n3cccc3)ncn2)CC1)N1CCc2ccccc2C1,96.4,0 (inactive),0 (inactive),1 (inactive),0.05 (inactive),0.111 (inactive),0.333 (inactive)
CCCn1c(NC(=O)c2ccc3ccccc3n2)nc2ccccc21,5.68,1 (inactive),0 (inactive),0 (inactive),0.2 (inactive),0.278 (inactive),0.312 (inactive)
O=S(=O)(c1ccc(Cl)cc1)N1CCN(C(=S)NCc2ccco2)CC1,75.2,1 (inactive),0 (inactive),0 (inactive),0.05 (inactive),0.0811 (inactive),0.111 (inactive)
CCCn1nnc(NC(=O)COc2ccc(C3CCCCC3)cc2)n1,89.6,0 (inactive),0 (inactive),0 (inactive),0.136 (inactive),0.2 (inactive),0.182 (inactive)
O=[N+]([O-])c1cn2c(n1)OC[C@@H](OCc1ccc(OC(F)(F)F)cc1)C2,158,0 (inactive),0 (inactive),0 (inactive),0.2 (inactive),0.167 (inactive),0.312 (inactive)
CNC1C(OC2C(OC3C(O)C(O)C(NC(=N)N)C(O)C3NC(=N)N)OC(C)C2(O)C=O)OC(CO)C(O)C1O (stereo not given),93,0 (inactive),0 (inactive),0 (inactive),0.182 (inactive),0.1 (inactive),0.0727 (inactive)
Nc1nc2ccc(-c3cncc(Oc4ccc(F)cc4)c3)cc2[nH]1,,2 (active),1 (inactive),1 (inactive),0.3 (inactive),0.556 (active),0.688 (active)
COc1cccc(NC(=O)c2c(NC(=O)c3cccnc3)sc3c2CCC3)c1,94.4,0 (inactive),0 (inactive),0 (inactive),0.25 (inactive),0.222 (inactive),0.438 (inactive)
CC(C)(C)n1nc(Cc2ccc(F)c(Cl)c2)c2c(N)ncnc21,,0 (inactive),0 (inactive),0 (inactive),0.0811 (inactive),0.167 (inactive),0.188 (inactive)
Cc1cc(C(=O)Nc2ccc(-c3ccccc3)cc2)no1,90.7,0 (inactive),0 (inactive),0 (inactive),0.1 (inactive),0.0811 (inactive),0.111 (inactive)

Compound,XTT viability [1] [%],phenotypic severity score ([2]; 24 h),phenotypic severity score ([2]; 48 h),phenotypic severity score ([2]; 72 h),drug effect ([3]; 24 h),drug effect ([3]; 48 h),drug effect ([3]; 72 h)
Cc1cc2nc(NC(=O)C(C)(C)C)nc(Cl)c2n1Cc1ccc(Cl)cc1,109,0 (inactive),0 (inactive),0 (inactive),0.136 (inactive),0.4 (inactive),0.345 (inactive)
CCC(=O)Nc1ccccc1C(=O)Nc1ccccn1,87.3,1 (inactive),0 (inactive),0 (inactive),0.136 (inactive),0.3 (inactive),0.236 (inactive)
Cc1ccc(NC(=O)c2nc[nH]c2C(=O)Nc2nc3ccccc3[nH]2)c(C)c1,50.8,3 (active),4 (active),4 (active),0.273 (inactive),0.4 (inactive),0.278 (inactive)
Clc1ccc(CCNc2cc(-c3ccccc3)nc3ncnn23)cc1,83.9,0 (inactive),1 (inactive),0 (inactive),0.136 (inactive),0.2 (inactive),0.127 (inactive)
CC1COC2(CCN(c3nc(=O)c4cc(C(F)(F)F)cc([N+](=O)[O-])c4s3)CC2)O1 (stereo not given),80,1 (inactive),0 (inactive),0 (inactive),0.136 (inactive),0.25 (inactive),0.291 (inactive)
CCCCN(CCCC)c1c(C#N)cc(S(=O)(=O)Nc2ccccc2)cc1C#N,40.5,0 (inactive),0 (inactive),0 (inactive),0.15 (inactive),0.135 (inactive),0.273 (inactive)
CNc1snc(C)c1C(=O)NCCOc1ccc(OC)cc1,91.3,1 (inactive),0 (inactive),0 (inactive),0.0909 (inactive),0.15 (inactive),0.127 (inactive)
N=C(N)Nc1ccc(-c2ccc(-c3ccc(NC(=N)N)cc3Cl)o2)c(Cl)c1,61.7,0 (inactive),0 (inactive),0 (inactive),0.0526 (inactive),0.111 (inactive),0.125 (inactive)
COc1ccc(-c2cncc3ccc(C(=O)NCCCn4ccnc4)nc23)cc1,121,1 (inactive),0 (inactive),0 (inactive),< 0 (inactive),0.027 (inactive),0.0303 (inactive)
CN(C)CCNC(=O)N1CCCN(c2ncnc3cc(-c4ccccc4)sc23)CC1,106,0 (inactive),0 (inactive),0 (inactive),< 0 (inactive),0.2 (inactive),0.556 (active)
CC(C)(C)C(=O)N(CCCCCCN1C[C@H](O)[C@@H](O)[C@H](O)[C@H]1CO)C1CCCCCC1,122,0 (inactive),2 (active),4 (active),0.25 (inactive),0.556 (active),1 (active)
CCc1nc2ccc(Cl)cn2c1C(=O)NCc1ccc(N2CCC(c3ccc(OC(F)(F)F)cc3)CC2)cc1,66.8,1 (inactive),0 (inactive),0 (inactive),0.105 (inactive),0.0556 (inactive),< 0 (inactive)
CC(=O)Oc1ccccc1C(=O)Nc1ncc([N+](=O)[O-])s1,102,2 (active),4 (active),4 (active),0.2 (inactive),0.297 (inactive),0.556 (active)
CCc1nc2ccccc2n1CC(O)COc1cc(C)ccc1Cl (stereo not given),106,0 (inactive),0 (inactive),0 (inactive),0.0909 (inactive),0.25 (inactive),0.236 (inactive)
O=C1COCc2ccc(Br)cc2N1Cc1ccc(C(F)(F)F)cc1,99.5,0 (inactive),0 (inactive),0 (inactive),0.297 (inactive),0.389 (inactive),0.438 (inactive)
COc1ccc(-c2cc(NC(=O)c3ccc(F)cc3Cl)ccc2OC)cc1,89.7,0 (inactive),1 (inactive),0 (inactive),0.0909 (inactive),0.25 (inactive),0.236 (inactive)

# Reference: the supplement of paper PMC6805474
